Reference: PubChem BioAssay (NCI)
This is part of a sample that, as a whole, favours compounds with a hit. Of some 83,000 tested, about 20% had one in any assay.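 Plates (96-well) were seeded with cells, treated with compound at one concentration, and incubated for 48 hours before percent growth was determined.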 Activity calls are given as the source filed them. How the source made its calls: active means growth percent below 10; inactive means the rest.

Experiments:
Assay in all cases: NCI-60 one-dose screen, 48 h (100 = growth as untreated, 0 = no growth, -100 = all killed)
Details in all cases: 10 µM unless noted
SR leukemia = tested on: SR leukemia
RPMI-8226 leukemia = tested on: RPMI-8226 leukemia
OVCAR-8 ovarian = tested on: OVCAR-8 ovarian
OVCAR-5 ovarian = tested on: OVCAR-5 ovarian
OVCAR-4 ovarian = tested on: OVCAR-4 ovarian
SK-OV-3 ovarian = tested on: SK-OV-3 ovarian
IGROV1 ovarian = tested on: IGROV1 ovarian
OVCAR-3 ovarian = tested on: OVCAR-3 ovarian
HS 578T breast = tested on: HS 578T breast
NCI/ADR-RES ovarian = tested on: NCI/ADR-RES ovarian
T-47D breast = tested on: T-47D breast
BT-549 breast = tested on: BT-549 breast
MDA-MB-435 melanoma = tested on: MDA-MB-435 melanoma
SW-620 colon = tested on: SW-620 colon
MCF7 breast = tested on: MCF7 breast
HCT-116 colon = tested on: HCT-116 colon
HCC-2998 colon = tested on: HCC-2998 colon
KM12 colon = tested on: KM12 colon

Measured: growth

O=C(Nc1ccc(F)cc1)Nc1ccc(NC(=O)c2cc(Cl)nc3ccccc23)cc1
active: HS 578T breast 9.05%
inactive: SR leukemia 74.1% | RPMI-8226 leukemia 26.5% | OVCAR-8 ovarian 42.9% | OVCAR-5 ovarian 92.9% | OVCAR-4 ovarian 51.2% | SK-OV-3 ovarian 59.8% | IGROV1 ovarian 52.6% | OVCAR-3 ovarian 12.2% | NCI/ADR-RES ovarian 99.7% | T-47D breast 42.9% | BT-549 breast 37.2% | MDA-MB-435 melanoma 73.8% | SW-620 colon 65% | MCF7 breast 69% | HCT-116 colon 56.9% | HCC-2998 colon 51% | KM12 colon 58.5%

O=C(/C=C/c1ccc(F)cc1)c1ccc(NC(=O)N2CCN(c3cc4c(cc3F)c(=O)c(C(=O)O)cn4C3CC3)CC2)cc1
inactive: SR leukemia 71.9% | RPMI-8226 leukemia 98.6% | OVCAR-8 ovarian 90.8% | OVCAR-5 ovarian 96.9% | OVCAR-4 ovarian 98.2% | SK-OV-3 ovarian 99.4% | IGROV1 ovarian 89.5% | OVCAR-3 ovarian 97.6% | HS 578T breast 90.3% | NCI/ADR-RES ovarian 100% | T-47D breast 93.6% | BT-549 breast 75.7% | MDA-MB-435 melanoma 95.3% | SW-620 colon 92% | MCF7 breast 96.9% | HCT-116 colon 57.1% | HCC-2998 colon 103% | KM12 colon 100%

N#C/C(=C\c1ccccn1)c1nc2cc(Cl)ccc2s1
inactive: SR leukemia 40.3% | RPMI-8226 leukemia 59.3% | OVCAR-8 ovarian 73.1% | OVCAR-5 ovarian 96.8% | OVCAR-4 ovarian 71.5% | SK-OV-3 ovarian 62.9% | IGROV1 ovarian 42% | OVCAR-3 ovarian 75.4% | HS 578T breast 53.7% | NCI/ADR-RES ovarian 77% | T-47D breast 27.7% | BT-549 breast 33.3% | MDA-MB-435 melanoma 74.7% | SW-620 colon 77.5% | MCF7 breast 37.1% | HCT-116 colon 55% | HCC-2998 colon 92.7% | KM12 colon 96.2%

COc1ccc2c(c1)oc1c(C)c3c(c(C)c12)C(=O)N(N)C3=O
inactive: SR leukemia 26.2% | RPMI-8226 leukemia 59.5% | OVCAR-8 ovarian 26.9% | OVCAR-5 ovarian 40.4% | SK-OV-3 ovarian 61.2% | IGROV1 ovarian 26.8% | OVCAR-3 ovarian 24.9% | HS 578T breast 19.1% | NCI/ADR-RES ovarian 28.6% | T-47D breast 44.3% | MDA-MB-435 melanoma 36.8% | SW-620 colon 29.4% | MCF7 breast 57.3% | HCC-2998 colon 64.6% | KM12 colon 22%
active: OVCAR-4 ovarian -20.8% | BT-549 breast -43.5% | HCT-116 colon -13%

CC(=O)N1c2ccccc2NC2=C(C(=O)NC2(C)C)C1c1ccco1 (stereo unspecified)
active: MDA-MB-435 melanoma -19.1%
inactive: SR leukemia 29.1% | RPMI-8226 leukemia 63.1% | OVCAR-8 ovarian 100% | OVCAR-5 ovarian 95.1% | OVCAR-4 ovarian 93.8% | SK-OV-3 ovarian 95.6% | IGROV1 ovarian 56.7% | OVCAR-3 ovarian 97.1% | HS 578T breast 83.3% | NCI/ADR-RES ovarian 102% | T-47D breast 110% | BT-549 breast 86% | SW-620 colon 81.1% | MCF7 breast 37.9% | HCT-116 colon 87.8% | HCC-2998 colon 88.1% | KM12 colon 51.2%

O=Cc1ccc(-c2cn3ccnc3c(-c3ccc4ncn(Cc5ccccc5)c4c3)n2)cc1
inactive: SR leukemia 52.5% | RPMI-8226 leukemia 17.5% | OVCAR-8 ovarian 56% | OVCAR-5 ovarian 102% | OVCAR-4 ovarian 83.1% | SK-OV-3 ovarian 94.9% | IGROV1 ovarian 78.7% | OVCAR-3 ovarian 76.3% | HS 578T breast 54.4% | NCI/ADR-RES ovarian 62.6% | BT-549 breast 66.2% | MDA-MB-435 melanoma 87% | SW-620 colon 95.8% | MCF7 breast 52.2% | HCC-2998 colon 105% | KM12 colon 96.3%
active: T-47D breast 1.99% | HCT-116 colon 7.44%

CCCCCN1C=C/C(=C\C(=O)N(C)c2ccc(OC(F)(F)F)cc2)c2ccccc21
inactive: SR leukemia 100% | RPMI-8226 leukemia 94.7% | OVCAR-8 ovarian 95.3% | OVCAR-5 ovarian 100% | OVCAR-4 ovarian 87.6% | SK-OV-3 ovarian 90.6% | IGROV1 ovarian 93.2% | OVCAR-3 ovarian 105% | HS 578T breast 90.5% | NCI/ADR-RES ovarian 105% | T-47D breast 88.3% | BT-549 breast 109% | MDA-MB-435 melanoma 105% | SW-620 colon 98.1% | MCF7 breast 88.7% | HCT-116 colon 74.3% | HCC-2998 colon 106% | KM12 colon 102%

O=C(Cn1c[n+](CC(=O)c2ccc([N+](=O)[O-])cc2)c2ccccc21)Nc1cccc2cccnc12
inactive: SR leukemia 61.8% | RPMI-8226 leukemia 10.2% | OVCAR-8 ovarian 93.2% | OVCAR-5 ovarian 93.9% | OVCAR-4 ovarian 20.4% | SK-OV-3 ovarian 109% | IGROV1 ovarian 71.1% | OVCAR-3 ovarian 38.6% | HS 578T breast 74.6% | NCI/ADR-RES ovarian 102% | T-47D breast 33.9% | BT-549 breast 35.9% | MDA-MB-435 melanoma 60% | SW-620 colon 54.8% | MCF7 breast 31.4% | HCT-116 colon 37.2% | HCC-2998 colon 50.4% | KM12 colon 78.4%

NS(=O)(=O)c1ccc(CCN2C(=O)C=CC2=O)cc1
inactive: SR leukemia 91.6% | RPMI-8226 leukemia 102% | OVCAR-8 ovarian 104% | OVCAR-5 ovarian 106% | OVCAR-4 ovarian 97.7% | SK-OV-3 ovarian 110% | IGROV1 ovarian 104% | OVCAR-3 ovarian 106% | HS 578T breast 108% | NCI/ADR-RES ovarian 99.6% | T-47D breast 99.5% | BT-549 breast 111% | MDA-MB-435 melanoma 108% | SW-620 colon 106% | MCF7 breast 94.4% | HCT-116 colon 99.7% | HCC-2998 colon 95.2% | KM12 colon 104%

CN1CCN(c2ccc(NC3=C(Cl)C(=O)c4ncccc4C3=O)cc2C(F)(F)F)CC1
inactive: OVCAR-8 ovarian 30.4% | OVCAR-5 ovarian 100% | SK-OV-3 ovarian 84.9% | HS 578T breast 92.9% | NCI/ADR-RES ovarian 81.9% | BT-549 breast 89.8% | HCC-2998 colon 105% | KM12 colon 105%
active: SR leukemia 9.03% | RPMI-8226 leukemia -4.52% | OVCAR-4 ovarian -96.8% | IGROV1 ovarian -37.6% | OVCAR-3 ovarian -82.9% | T-47D breast -19.7% | MDA-MB-435 melanoma -62.5% | SW-620 colon -53% | MCF7 breast -49.1% | HCT-116 colon -57.3%

S=c1cc(S)c2cc(Br)ccc2[nH]1
inactive: SR leukemia 94.1% | RPMI-8226 leukemia 96.7% | OVCAR-8 ovarian 91.5% | OVCAR-5 ovarian 114% | OVCAR-4 ovarian 92.6% | SK-OV-3 ovarian 98.6% | IGROV1 ovarian 89.5% | OVCAR-3 ovarian 100% | HS 578T breast 109% | NCI/ADR-RES ovarian 101% | T-47D breast 84.5% | BT-549 breast 90.7% | MDA-MB-435 melanoma 95.5% | SW-620 colon 99.2% | MCF7 breast 88.7% | HCT-116 colon 78.2% | HCC-2998 colon 102% | KM12 colon 101%

Brc1ccc2[nH]cc(-c3cncn3CCc3ccccc3)c2c1
inactive: SR leukemia 40.7% | RPMI-8226 leukemia 29.7% | OVCAR-8 ovarian 66.9% | OVCAR-5 ovarian 71% | OVCAR-4 ovarian 25.9% | SK-OV-3 ovarian 64.9% | IGROV1 ovarian 76.9% | OVCAR-3 ovarian 36.7% | HS 578T breast 12.8% | NCI/ADR-RES ovarian 49.6% | T-47D breast 22.9% | BT-549 breast 41.3% | MDA-MB-435 melanoma 57.5% | SW-620 colon 72.2% | MCF7 breast 48.9% | HCT-116 colon 43% | HCC-2998 colon 72.5% | KM12 colon 68%

CCCCCCCCOc1ccc(/C=N/Nc2cc(C)nc3ccc(Br)cc23)cc1
inactive: RPMI-8226 leukemia 36.6% | OVCAR-8 ovarian 46.4% | OVCAR-5 ovarian 101% | SK-OV-3 ovarian 104% | IGROV1 ovarian 62.5% | OVCAR-3 ovarian 67.1% | HS 578T breast 64.1% | NCI/ADR-RES ovarian 65.1% | T-47D breast 80.9% | BT-549 breast 95.6% | MDA-MB-435 melanoma 64.7% | MCF7 breast 15.8% | HCC-2998 colon 89.8% | KM12 colon 57%
active: SR leukemia -14.3% | OVCAR-4 ovarian -1.74% | SW-620 colon 8.02% | HCT-116 colon 6.51%

C=C1C(=O)O[C@H]2[C@H]1CC/C(CNC(=O)C(C)c1ccc(CC(C)C)cc1)=C\CC[C@@]1(C)O[C@@H]21 (stereo partly specified)
inactive: OVCAR-5 ovarian 57.3% | OVCAR-4 ovarian 29.3% | SK-OV-3 ovarian 88.1% | HS 578T breast 25.4% | NCI/ADR-RES ovarian 55.3% | KM12 colon 57.8%
active: SR leukemia 8.13% | RPMI-8226 leukemia -21% | OVCAR-8 ovarian -32.5% | IGROV1 ovarian -36% | OVCAR-3 ovarian -87.9% | T-47D breast -46.3% | BT-549 breast -39.5% | MDA-MB-435 melanoma 0.546% | SW-620 colon -59% | MCF7 breast 4.24% | HCT-116 colon -87.8% | HCC-2998 colon -5.64%

Cc1cc(C(=O)/C=C/c2ccc[nH]2)ccc1-n1ccc(C(F)(F)F)n1
active: RPMI-8226 leukemia -40.1% | OVCAR-3 ovarian 4.46% | BT-549 breast -35% | KM12 colon -14%
inactive: SR leukemia 28.4% | OVCAR-8 ovarian 85.6% | OVCAR-5 ovarian 95.8% | OVCAR-4 ovarian 74.7% | SK-OV-3 ovarian 129% | IGROV1 ovarian 92.3% | HS 578T breast 94.3% | NCI/ADR-RES ovarian 89.3% | T-47D breast 85% | MDA-MB-435 melanoma 97.4% | SW-620 colon 96.6% | MCF7 breast 82.7% | HCT-116 colon 88.5% | HCC-2998 colon 108%

COc1ccc(C(=O)Nc2cccc(C3CCc4c(cc(OC)c(OC)c4OC)O3)c2)cc1 (stereo unspecified)
inactive: SR leukemia 21.6% | RPMI-8226 leukemia 23.9% | OVCAR-8 ovarian 55.6% | OVCAR-5 ovarian 91.1% | OVCAR-4 ovarian 47.4% | SK-OV-3 ovarian 51.6% | IGROV1 ovarian 52% | OVCAR-3 ovarian 35.3% | HS 578T breast 38.9% | NCI/ADR-RES ovarian 38.5% | T-47D breast 15.8% | BT-549 breast 40.9% | SW-620 colon 28.8% | MCF7 breast 33.1% | HCT-116 colon 23.1% | HCC-2998 colon 80.1% | KM12 colon 29.4%
active: MDA-MB-435 melanoma -14.9%

Fc1ccc2c(-c3cncn3CCc3ccccc3)c[nH]c2c1
inactive: SR leukemia 96.3% | RPMI-8226 leukemia 72.7% | OVCAR-8 ovarian 97.7% | OVCAR-5 ovarian 92.9% | OVCAR-4 ovarian 60.7% | SK-OV-3 ovarian 97.6% | IGROV1 ovarian 77.4% | OVCAR-3 ovarian 85.7% | HS 578T breast 67.3% | NCI/ADR-RES ovarian 95.1% | T-47D breast 74.4% | BT-549 breast 105% | MDA-MB-435 melanoma 93.2% | SW-620 colon 90.8% | MCF7 breast 86.6% | HCT-116 colon 75.7% | HCC-2998 colon 102% | KM12 colon 97.9%
